# Inconclusive results are not listed. Entries that show only a call come without a potency. A structure can be active in one record and inactive in another. Calls of active or inactive are those of the source. The call rests on the fitted dose curve; in most records, active means well fitted curve in the direction sought with a large enough effect; inconclusive means small, poorly fitted or top-dose-only effect, or another doubt; inactive means no such curve, though single readings can be large; an effect the other way counts as inactive or inconclusive.
# What was measured:
# Es-2 = test: Primary qHTS to identify gynecologic anti-cancer compounds using libraries of approved drugs and bioactive compounds (AID 1345084); conditions: Gynecologic cancer cell panel viability, ATPlite luminescence, 48 h; series mostly up to 57.5 µM; further: nearly all actives have a fitted effect of over 55% in size
# Summary of the method: (§1)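 Measured: luminescence after ATPlite addition (15 min, RT). Exposure: 48 h, 37 C, 5% CO2.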
# HeLa = test: as above; conditions: Gynecologic cancer cell panel viability, ATPlite luminescence, 48 h; series mostly up to 57.5 µM
# Summary of the method: as §1
# Hek293T = test: as above; conditions: Gynecologic cancer cell panel viability, ATPlite luminescence, 48 h, control line for the selectivity index; series mostly up to 57.5 µM
# Summary of the method: as §1
# JEG-3 = test: as above; conditions: Gynecologic cancer cell panel viability, ATPlite luminescence, 48 h; series mostly up to 57.5 µM
# Summary of the method: as §1
# OV90 = test: as above; conditions: Gynecologic cancer cell panel viability, ATPlite luminescence, 48 h; series mostly up to 57.5 µM
# Summary of the method: as §1
# PA-1 = test: as above; conditions: Gynecologic cancer cell panel viability, ATPlite luminescence, 48 h; series mostly up to 57.5 µM
# Summary of the method: as §1
# SKOV3 = test: as above; conditions: Gynecologic cancer cell panel viability, ATPlite luminescence, 48 h; series mostly up to 57.5 µM
# Summary of the method: as §1
# Tov-21-G = test: as above; conditions: Gynecologic cancer cell panel viability, ATPlite luminescence, 48 h; series mostly up to 57.5 µM
# Summary of the method: as §1
# Tov112D = test: as above; conditions: Gynecologic cancer cell panel viability, ATPlite luminescence, 48 h; series mostly up to 57.5 µM
# Summary of the method: as §1
# [1] = Drug repurposing screens with cells derived from glioblastoma tumor samples (AID 1345199); conditions: GBM patient neurospheres viability, ATP luminescence, 48 h; further: nearly all actives have a fitted effect of over 40% in size
# Summary of the method: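 Primary testing used CD133+ neurospheres from four GBM patients, seven concentrations, 48 h exposure and ATP-based viability; confirmation added three slower-growing patient lines.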
# [2] = at 45.9 µM (top of the series), tumour line D
# [3] = at 45.9 µM (top of the series), tumour line B
# [4] = at 46 µM (top of the series), tumour line A
# Potency means the concentration at half of the fitted maximal effect.
smiles,measurement,setting,value
O=[N+]([O-])c1cc([As](=O)(O)O)ccc1O,Potency,Es-2,inactive
same,Potency,HeLa,inactive
same,Potency,Hek293T,inactive
same,Potency,JEG-3,inactive
same,Potency,OV90,inactive
same,Potency,PA-1,inactive
same,Potency,SKOV3,inactive
same,Potency,Tov-21-G,inactive
same,Potency,Tov112D,inactive
CC(C)(C)CC(C)(C)c1ccc(O)cc1,Potency,Es-2,inactive
same,Potency,HeLa,inactive
same,Potency,Hek293T,inactive
same,Potency,JEG-3,inactive
same,Potency,OV90,inactive
same,Potency,PA-1,inactive
same,Potency,SKOV3,inactive
same,Potency,Tov-21-G,inactive
same,Potency,Tov112D,inactive
same,"activity, negative = cell killing",[1]; [2],-15% (inactive)
same,Potency,[1]; tumour line B,44.7 µM (active)
same,Potency,[1]; tumour line D,63.1 µM (active)
Cn1cc(C2=C(c3cn(C4CCN(Cc5ccccn5)CC4)c4ccccc34)C(=O)NC2=O)c2ccccc21,Potency,Es-2,inactive
same,Potency,HeLa,inactive
same,Potency,Hek293T,inactive
same,Potency,JEG-3,inactive
same,Potency,OV90,inactive
same,Potency,PA-1,inactive
same,Potency,SKOV3,inactive
same,Potency,Tov-21-G,inactive
same,Potency,Tov112D,inactive
same,"activity, negative = cell killing",[1]; [3],31.3% (inactive)
same,Potency,[1]; tumour line A,2.51 µM (active)
same,Potency,[1]; tumour line D,20 µM (active)
COC[C@@H](NC(C)=O)C(=O)NCc1ccccc1,Potency,Es-2,inactive
same,Potency,HeLa,inactive
same,Potency,Hek293T,inactive
same,Potency,JEG-3,inactive
same,Potency,OV90,inactive
same,Potency,PA-1,inactive
same,Potency,SKOV3,inactive
same,Potency,Tov-21-G,inactive
same,Potency,Tov112D,inactive
NCCc1cc(O)c(O)cc1O,Potency,Es-2,inactive
same,Potency,HeLa,inactive
same,Potency,Hek293T,inactive
same,Potency,JEG-3,inactive
same,Potency,OV90,inactive
same,Potency,PA-1,inactive
same,Potency,SKOV3,inactive
same,Potency,Tov-21-G,inactive
same,Potency,Tov112D,inactive
same,"activity, negative = cell killing",[1]; [3],-19% (inactive)
same,"activity, negative = cell killing",[1]; [2],-22% (inactive)
NCC(CC(=O)O)c1ccc(Cl)cc1 (stereo not given),"activity change, negative = cytotoxicity",Es-2,4.42% [at 0.462 µM] (inactive)
same,"activity change, negative = cytotoxicity",HeLa,8.44% [at 0.462 µM] (inactive)
same,"activity change, negative = cytotoxicity",Hek293T,-3.58% [at 0.462 µM] (inactive)
same,"activity change, negative = cytotoxicity",JEG-3,-6.96% [at 0.462 µM] (inactive)
same,"activity change, negative = cytotoxicity",OV90,19.2% [at 0.462 µM] (inactive)
same,"activity change, negative = cytotoxicity",PA-1,5.78% [at 0.462 µM] (inactive)
same,"activity change, negative = cytotoxicity",SKOV3,1.02% [at 0.462 µM] (inactive)
same,"activity change, negative = cytotoxicity",Tov-21-G,5.93% [at 0.462 µM] (inactive)
same,"activity change, negative = cytotoxicity",Tov112D,-1.06% [at 0.462 µM] (inactive)
same,"activity, negative = cell killing",[1]; [3],-0.559% (inactive)
same,"activity, negative = cell killing",[1]; [2],-15.2% (inactive)
same,"activity, negative = cell killing",[1]; [4],-26.1% (inactive)
O=c1oc2ccccc2c(O)c1C(CC(O)c1ccc(-c2ccc(Br)cc2)cc1)c1ccccc1 (stereo not given),Potency,Es-2,inactive
same,Potency,HeLa,inactive
same,Potency,Hek293T,inactive
same,Potency,JEG-3,inactive
same,Potency,OV90,inactive
same,Potency,PA-1,inactive
same,Potency,SKOV3,inactive
same,Potency,Tov-21-G,inactive
same,Potency,Tov112D,inactive
same,"activity, negative = cell killing",[1]; [3],-19.7% (inactive)
N[C@@H]1C[C@H]1c1ccccc1,Potency,Es-2,inactive
same,Potency,HeLa,inactive
same,Potency,Hek293T,inactive
same,Potency,JEG-3,inactive
same,Potency,OV90,inactive
same,Potency,PA-1,inactive
same,Potency,SKOV3,inactive
same,Potency,Tov-21-G,inactive
same,Potency,Tov112D,inactive
same,"activity, negative = cell killing",[1]; [3],-7.72% (inactive)
same,"activity, negative = cell killing",[1]; [2],-6.02% (inactive)
CNCC(O)c1ccc(O)cc1 (stereo not given),Potency,Es-2,inactive
same,Potency,HeLa,inactive
same,Potency,Hek293T,inactive
same,Potency,JEG-3,inactive
same,Potency,OV90,inactive
same,Potency,PA-1,inactive
same,Potency,SKOV3,inactive
same,Potency,Tov-21-G,inactive
same,Potency,Tov112D,inactive
same,"activity, negative = cell killing","[1]; at 21.2 µM (top of the series), tumour line B",9.4% (inactive)
same,"activity, negative = cell killing","[1]; at 21.2 µM (top of the series), tumour line D",0.215% (inactive)
same,"activity, negative = cell killing","[1]; at 21.3 µM (top of the series), tumour line A",-26.2% (inactive)
Cc1cccc(C)c1NC1=NCCCS1,Potency,Es-2,inactive
same,Potency,HeLa,inactive
same,Potency,Hek293T,inactive
same,Potency,JEG-3,inactive
same,Potency,OV90,inactive
same,Potency,PA-1,inactive
same,Potency,SKOV3,inactive
same,Potency,Tov-21-G,inactive
same,Potency,Tov112D,inactive
same,"activity, negative = cell killing",[1]; [3],-12.3% (inactive)
same,Potency,[1]; tumour line A,17.8 µM (active)
O=C(NC(O)C(Cl)(Cl)Cl)NC(O)C(Cl)(Cl)Cl (stereo not given),Potency,Es-2,inactive
same,Potency,HeLa,inactive
same,Potency,Hek293T,inactive
same,Potency,JEG-3,inactive
same,Potency,OV90,inactive
same,Potency,PA-1,inactive
same,Potency,SKOV3,inactive
same,Potency,Tov-21-G,inactive
same,Potency,Tov112D,inactive
same,"activity, negative = cell killing",[1]; [3],-10.4% (inactive)
same,"activity, negative = cell killing",[1]; [2],2.45% (inactive)
same,"activity, negative = cell killing",[1]; [4],-14.7% (inactive)
Cn1c(CCCC(=O)O)nc2cc(N(CCCl)CCCl)ccc21,Potency,Es-2,inactive
same,Potency,HeLa,inactive
same,Potency,Hek293T,inactive
same,Potency,JEG-3,inactive
same,Potency,OV90,inactive
same,Potency,PA-1,inactive
same,Potency,SKOV3,inactive
same,Potency,Tov-21-G,inactive
same,Potency,Tov112D,inactive
same,"activity, negative = cell killing",[1]; [3],-8.98% (inactive)
same,"activity, negative = cell killing",[1]; [2],-16.3% (inactive)
O=C1NCN(c2ccccc2)C12CCN(CC1COc3ccccc3O1)CC2 (stereo not given),Potency,Es-2,inactive
same,Potency,HeLa,inactive
same,Potency,Hek293T,inactive
same,Potency,JEG-3,inactive
same,Potency,OV90,inactive
same,Potency,PA-1,inactive
same,Potency,SKOV3,inactive
same,Potency,Tov-21-G,inactive
same,Potency,Tov112D,inactive
same,"activity, negative = cell killing",[1]; [3],-6.74% (inactive)
same,Potency,[1]; tumour line A,12.6 µM (active)
Oc1cccc2cccnc12,Potency,Es-2,inactive
same,Potency,HeLa,inactive
same,Potency,Hek293T,inactive
same,Potency,JEG-3,inactive
same,Potency,OV90,inactive
same,Potency,PA-1,inactive
same,Potency,SKOV3,inactive
same,Potency,Tov-21-G,inactive
same,Potency,Tov112D,inactive
same,"activity, negative = cell killing",[1]; [3],-22.3% (inactive)
same,"activity, negative = cell killing",[1]; [2],-9.58% (inactive)
O=C(O)c1ccc2[nH]cc(CCCCN3CC=C(c4ccccc4)CC3)c2c1,Potency,Es-2,inactive
same,Potency,HeLa,inactive
same,Potency,Hek293T,inactive
same,Potency,JEG-3,inactive
same,Potency,OV90,inactive
same,Potency,PA-1,inactive
same,Potency,SKOV3,inactive
same,Potency,Tov-21-G,inactive
same,Potency,Tov112D,inactive
same,"activity, negative = cell killing",[1]; [3],-0.385% (inactive)
same,"activity, negative = cell killing",[1]; [2],-15.3% (inactive)
Oc1cc(Cl)ccc1Oc1ccc(Cl)cc1Cl,Potency,Es-2,inactive
same,Potency,HeLa,44.7 µM (active) and inactive
same,Potency,Hek293T,inactive
same,Potency,JEG-3,inactive
same,Potency,OV90,inactive
same,Potency,PA-1,inactive
same,Potency,SKOV3,35.5 µM (active) and inactive
same,Potency,Tov-21-G,inactive
same,Potency,Tov112D,inactive
same,"activity, negative = cell killing",[1]; [4],-27.9% (inactive)
COc1ccc(C(=O)c2c(C)n(CCN3CCOCC3)c3ccccc23)cc1,Potency,Es-2,inactive
same,Potency,HeLa,inactive
same,Potency,Hek293T,inactive
same,Potency,JEG-3,inactive
same,Potency,OV90,inactive
same,Potency,PA-1,inactive
same,Potency,Tov-21-G,inactive
same,Potency,Tov112D,inactive
same,"activity, negative = cell killing",[1]; [3],-14.8% (inactive)
same,"activity, negative = cell killing",[1]; [2],-16% (inactive)
